Screen size: about 300,000 compounds; about 1,100 (0.37%) were called active. The list comes from a sample in which actives are over-represented; it also holds similar structures and randomly drawn compounds. Values without a mark were called inactive.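 The calls were made as follows: active = inhibition past about -25% in most replicates, and total fluorescence under double the plate's negative control median (limit read from the data); inconclusive = replicates evenly split on the limit, or fluorescence at least double controls; inactive = too little inhibition in most replicates.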

The target in this assay is Zinc finger protein mex-5 (Caenorhabditis elegans) (UniProt Q9XUB2). The assay can be described thus: MEX-5 zinc finger RNA-binding disruptors – biochemical, C. elegans, fluorescence polarization, MLPCN library, primary screen (AID 1832).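 Also: 0% = DMSO and -100% = 5 µM competing unlabeled TCR2 RNA.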 The conditions noted are these: MEX-5/FITC-TCR2 RNA binding, at 10 µM, active compounds read low. (In general: Fluorescence polarisation rises when a labelled molecule tumbles more slowly, as on binding a larger partner.)
Zinc finger protein mex-5 (Caenorhabditis elegans), sequence (Q9XUB2 whole entry, looked up): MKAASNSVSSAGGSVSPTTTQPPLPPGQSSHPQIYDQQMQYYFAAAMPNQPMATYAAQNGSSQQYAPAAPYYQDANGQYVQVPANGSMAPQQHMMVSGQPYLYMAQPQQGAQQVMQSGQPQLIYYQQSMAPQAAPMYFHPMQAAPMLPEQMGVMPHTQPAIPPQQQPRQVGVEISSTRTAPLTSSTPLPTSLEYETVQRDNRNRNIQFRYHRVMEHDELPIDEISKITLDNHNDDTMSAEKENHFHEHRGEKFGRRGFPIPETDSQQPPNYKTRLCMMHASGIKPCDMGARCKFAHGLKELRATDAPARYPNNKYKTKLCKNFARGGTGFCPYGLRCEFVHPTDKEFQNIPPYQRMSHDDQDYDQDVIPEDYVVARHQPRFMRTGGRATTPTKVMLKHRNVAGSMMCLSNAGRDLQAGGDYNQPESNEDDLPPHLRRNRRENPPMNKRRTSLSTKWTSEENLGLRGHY
Take `Cc1cccc(NC(=O)c2nc(S(=O)(=O)Cc3ccccc3)ncc2Cl)c1`: the activity score (negative = inhibition of binding) was 2.04%.

Regarding `COc1ccc(NC(=O)CN(C)C(=O)c2n[nH]c3ccccc23)cc1`, the activity score (negative = inhibition of binding) is -3.49%.

On to `Nc1ccc2nc3c(=O)[nH]c(=S)[nH]c3nc2c1`, for which the activity score (negative = inhibition of binding) is -47.2% (active).

In the case of `Fc1ccc(/C=N/Nc2nc(-c3cccnc3)nc3ccccc23)cc1`, the activity score (negative = inhibition of binding) is 4.03%.

Consider `COc1cc(C(=S)N2CCOCC2)cc(OC)c1OC(=O)c1ccc([N+](=O)[O-])cc1[N+](=O)[O-]`, for which the activity score (negative = inhibition of binding) was -2.68%.

As to `O=C(N/N=C/c1ccc([N+](=O)[O-])cc1)C(=O)N1CCCC1`, the activity score (negative = inhibition of binding) is -0.216%.

As to `Cc1c(C=O)c2ccccc2n1CC(=O)O`, the activity score (negative = inhibition of binding) is -1.11%.

Regarding `CNC(=O)CN1C(=O)NC(c2ccccc2)(c2ccccc2)C1=O`, the activity score (negative = inhibition of binding) is 2.16%.

As to `Cc1nn(CC(=O)N2CCCCC2)c(=O)c2nn(-c3ccccc3)c(C)c12`, the activity score (negative = inhibition of binding) is -3.02%.

As for `Clc1cc(-c2ccc(/C=N/n3cnnc3)o2)ccc1Br`, the activity score (negative = inhibition of binding) was -34% (active).

Consider `Cc1[nH]c2ccccc2c1/C=N\NC(=O)Cn1nnc(-c2ccccc2)n1`, for which the activity score (negative = inhibition of binding) was 0.39%.

As for `COc1cc(S(=O)(=O)N2CCN=C2c2ccccc2)ccc1Cl`, the activity score (negative = inhibition of binding) is 3.19%.

With `O=C(C1=C(O)C(=O)N(c2ncccn2)C1c1cccs1)c1ccco1` (stereo not drawn), the activity score (negative = inhibition of binding) was -42.2% (active).

Consider `O=C(COC(=O)CCOc1ccccc1)Nc1cc(S(=O)(=O)N2CCCCC2)ccc1Cl`, for which the activity score (negative = inhibition of binding) is -0.682%.

As for `CCOCCCNC(=O)C(NC(=O)CNC(=O)c1ccccc1)c1ccc(OC)cc1` (stereo not drawn), the activity score (negative = inhibition of binding) was -1.36%.

For `Cc1cc(=O)n2nc(N3CCCC(C(=O)NCc4cccc(Cl)c4)C3)sc2n1` (stereo not drawn), the activity score (negative = inhibition of binding) is 0.58%.

As for `Cc1cc(C)c(C)c(S(=O)(=O)Nc2cccnc2)c1C`, the activity score (negative = inhibition of binding) is 3.19%.

For the compound `CCOC(=O)NC(=O)C(=CNc1cccc(OC)c1)C(=O)NC(=O)OCC`, the activity score (negative = inhibition of binding) was -0.689%.

As for `COC(C(=O)NCc1ccccc1C)c1ccccc1` (stereo not drawn), the activity score (negative = inhibition of binding) is -0.406%.

With `CCN(Cc1ccccc1)S(=O)(=O)c1cc2c3c(c1)CCN3C(=O)CC2`, the activity score (negative = inhibition of binding) is 1.24%.

For `CCCN1CC=C2C(C#N)=C(N)C(C#N)(C#N)C(c3cc(OC)ccc3OC)C2C1` (stereo not drawn), the activity score (negative = inhibition of binding) was -27.2% (active).

As to `COC(=O)c1ccc(NC(=O)c2cc3c(CO)cnc(C)c3oc2=Nc2cccc(C(N)=O)c2)cc1`, the activity score (negative = inhibition of binding) is -0.18%.

On to `COc1cc([C@H](Cc2ccccc2)NC(C)=O)oc(=O)c1`, for which the activity score (negative = inhibition of binding) was -29.7% (active).

As for `O=C(CCCN1C(=O)/C(=C\c2ccco2)SC1=S)Nc1cccc2ccccc12`, the activity score (negative = inhibition of binding) is -4.74%.

Regarding `Oc1c(Cl)cc(Cl)c(Cl)c1Cc1c(O)c(Cl)cc(Cl)c1Cl`, the activity score (negative = inhibition of binding) was -82.9% (active).

`COCCN1C=C2C(=O)C(C)(OC(=O)C3CCCC3)C(=O)C=C2C=C1c1ccsc1` (stereo not drawn): the activity score (negative = inhibition of binding) was -2.5%.

For the compound `CCCn1nc(C(=O)NNC(=O)CSCC(=O)Nc2cc(C)on2)c2ccccc2c1=O`, the activity score (negative = inhibition of binding) was -9.23%.

`CCN1C(=O)c2cccc3c(N)ccc1c23`: the activity score (negative = inhibition of binding) is 1.15%.

With `COc1ccc(OC)c(-n2cc3c(=O)n(C)c(=O)n(C)c3c2)c1`, the activity score (negative = inhibition of binding) was -2.26%.

For `COc1cccc(OCC(=O)NNC(=O)c2cnccn2)c1`, the activity score (negative = inhibition of binding) is -22.4%.

Turning to `O=C(Cn1nc(C(=O)O)c2ccccc2c1=O)Nc1ccc(F)cc1`, the activity score (negative = inhibition of binding) was -2.04%.

`CN1C(=O)c2cccc3c(N)ccc(c23)C1=O`: the activity score (negative = inhibition of binding) is -51.4% (active).

Turning to `CCOC(=O)N1CCC(NC(=O)C(NS(=O)(=O)c2ccc3c(c2)CCN3C(=O)CC)C(C)C)CC1` (stereo not drawn), the activity score (negative = inhibition of binding) is -1.98%.

`CCCCn1c(=O)c(C(C)=O)c(O)c2ccccc21`: the activity score (negative = inhibition of binding) was 0.942%.

For the compound `Cc1cc(C(=O)Nc2c(C)n(C)n(-c3ccccc3)c2=O)cs1`, the activity score (negative = inhibition of binding) was 2.16%.

For the compound `Cc1ccc2c(c1)C(c1ccccc1)N(C(=O)c1ccc(F)cc1)CC(=O)N2` (stereo not drawn), the activity score (negative = inhibition of binding) is -0.463%.

On to `COc1ccc(NS(=O)(=O)c2cccc3nsnc23)cc1Cl`, for which the activity score (negative = inhibition of binding) was 1.95%.

For `Cc1cc(NC(=O)CSc2nc(=O)cc(N)n2-c2ccc(F)cc2)no1`, the activity score (negative = inhibition of binding) was 3.29%.

For `Cc1ccc(-n2cc(CN(C)Cc3nccn3C)c(-c3cccc(C)c3)n2)cc1`, the activity score (negative = inhibition of binding) is 1.9%.

For the compound `COC(=O)C1=C[C@@H](C(=O)OC)[C@@H]2C3=C(C(=O)[C@]2(C)NC(=O)c2ccccc2)[C@H](C)n2c(=O)n(C)c(=O)n2[C@@H]3C1`, the activity score (negative = inhibition of binding) is 0.374%.

For `O/N=C1\CC2(Cc3nonc31)OCCO2`, the activity score (negative = inhibition of binding) was 2.02%.

For `CCCCN(CC)CCCNC(=O)c1ccc(CSc2nc3ccncc3[nH]2)cc1`, the activity score (negative = inhibition of binding) was 1.01%.

For `CCCCCCn1c(CN2CCCC(C)C2)nc2c1c(=O)n(C)c(=O)n2C` (stereo not drawn), the activity score (negative = inhibition of binding) was -0.485%.

With `CCOC(=O)C(Cc1ccccc1)NC(=O)CCC(=O)c1ccc(OC)cc1` (stereo not drawn), the activity score (negative = inhibition of binding) is -0.523%.

With `COc1ccc(/C=C/C(=O)c2ccc(NS(=O)(=O)c3ccc(C)cc3)cc2)cc1O`, the activity score (negative = inhibition of binding) was -0.65%.

With `COC(=O)N/N=C/c1ccc(-c2ccc(Cl)c(Cl)c2)o1`, the activity score (negative = inhibition of binding) is 2.42%.

Turning to `Cc1nc(CN(C)C(=O)CC2C(=O)NCCN2Cc2ccc(F)cc2)cs1` (stereo not drawn), the activity score (negative = inhibition of binding) was -3.2%.

With `COc1c(O)cc2oc(-c3ccc(O)c(O)c3)cc(=O)c2c1O`, the activity score (negative = inhibition of binding) was -34.4% (active).

Regarding `COc1ccc(CNC(=O)C(Cc2ccccc2)n2cccc2)cc1` (stereo not drawn), the activity score (negative = inhibition of binding) was 2.2%.

Turning to `O=C(O)CCn1cc(/C=C/C(=O)c2ccc(Cl)cc2)c(-c2cccc(Br)c2)n1`, the activity score (negative = inhibition of binding) was -3.47%.

With `CCCn1c(O)c(CN2CCCC(C)C2)c(C)c(C#N)c1=O` (stereo not drawn), the activity score (negative = inhibition of binding) was -33.7% (active).

As for `CCCCn1nc(C(=O)Nc2ccc(S(=O)(=O)Nc3ncccn3)cc2)c2ccccc2c1=O`, the activity score (negative = inhibition of binding) is 2.51%.

For the compound `Brc1ccc(C2=CC(c3ccco3)n3ncnc3N2)cc1` (stereo not drawn), the activity score (negative = inhibition of binding) was -46.2% (active).

With `COC(=O)C1=C(C)Nc2ncnn2C1c1ccco1` (stereo not drawn), the activity score (negative = inhibition of binding) is 0.833%.

In the case of `COc1cccc(NC(=O)CS(=O)(=O)c2cn(CC(=O)N3CCOCC3)c3ccccc23)c1`, the activity score (negative = inhibition of binding) is -1.81%.

Consider `CCn1c(/C=C/c2ccc([N+](=O)[O-])o2)nc2ccccc2c1=O`, for which the activity score (negative = inhibition of binding) was -34.2% (active).

Take `CN(C)Cc1c(O)ccc2occ(C(O)c3ccccc3)c12` (stereo not drawn): the activity score (negative = inhibition of binding) was 1.82%.

As to `COC(=O)c1ccc(COc2ccc(/C=C/C(=O)c3ccc(OC)c(CSCC(=O)O)c3)cc2OC)cc1`, the activity score (negative = inhibition of binding) was -5.72%.

The values above are taken from PubChem BioAssay AID1832 (Broad Institute, 2009).
